# Assay results from PubChem BioAssay AID1850 (Southern Research Specialized Biocontainment Screening …, 2009).
# Screen size: about 310,000 compounds; about 1,000 (0.32%) were called active. Not all results are given here. Measured potencies and affinities stand elsewhere. A number with no mark means an inactive call. No rule for the calls is given here.
# Assay: PhoP regulon inhibitors, Salmonella typhi PhoP promoter GFP reporter, confirmatory (AID 1850);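 also: 0% = induced wells with vehicle and 100% = uninduced wells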
# Settings: fluorescence, 4 h, at 50 µM, stronger effect = higher value
row,SMILES,inhibition [%]
1,COc1ccc(CNC(=O)CN2C(=O)c3ccccc3C2=O)cc1,-5.61
2,CC(=O)c1ccccc1OCCn1nc(C(=O)O)c2ccccc2c1=O,1.39
3,COc1ccc(S(=O)(=O)N2CCCC2CNC(=O)C(=O)NCCc2ccccc2)cc1 (configuration not stated),0.4
4,O=C(Nc1cc(C(F)(F)F)ccc1N1CCOCC1)C1=NN(c2ccccc2)C(=O)CC1,0.11
5,Cc1ccccc1-c1nnn(CC(=O)N(C)CC(=O)Nc2ccccc2C(F)(F)F)n1,6.76
6,COc1c[nH]n(-c2ccccc2)c(=O)c1=O,5.23
7,CN(C)CCCNC(=O)c1ccc(-c2ccccc2)cc1,12.6
8,C=CCNC(=O)c1ccc(-c2nc(-c3ccccc3)cs2)cc1,0.25
9,CC1CCCCC12NC(=O)N(CC(=O)NCc1ccc3c(c1)OCO3)C2=O (configuration not stated),5.06
10,N#Cc1cc2c(nc1SCC(=O)O)CCCCC2,9.95
11,CCN(CC)CCNC(=O)c1cn(CC)c2cc(N3CCN(C(=O)c4ccco4)CC3)c(F)cc2c1=O,5.87
12,CCN(CC)CCNC(=O)c1cn(CC)c2cc(N3CCN(C)CC3)c(F)cc2c1=O,-0.07
13,CCn1cc(C(=O)NCc2cccc(F)c2)c(=O)c2cc(F)c(N3CCN(C(=O)c4ccco4)CC3)cc21,-0.01
14,CCCCNC(=O)c1cn(CC)c2cc(N3CCN(C)CC3)c(F)cc2c1=O,-13.3
15,CCCNC(=O)c1cn(CC)c2cc(N3CCN(C(=O)c4ccco4)CC3)c(F)cc2c1=O,1.38
16,CCn1cc(C(=O)NCCC(C)C)c(=O)c2cc(F)c(N3CCN(C)CC3)cc21,5.29
17,CCn1cc(C(=O)NCC(C)C)c(=O)c2cc(F)c(N3CCN(C(=O)c4ccco4)CC3)cc21,1.03
18,CCn1cc(C(=O)NCc2ccccc2)c(=O)c2cc(F)c(N3CCN(C(=O)c4ccco4)CC3)cc21,-5.58
19,COc1ccc(C(C)NC(=O)Cc2cccs2)cc1 (configuration not stated),1.87
20,O=C(Nc1nnc(Cc2ccccc2F)s1)c1ccccc1Cl,-2.4
21,O=C(COC(=O)C1CCN(c2ccc(C(F)(F)F)cn2)CC1)NCc1ccc(F)cc1,2.12
22,CC(Oc1ccccc1)C(=O)Nc1ccc(S(=O)(=O)Nc2nccs2)cc1 (configuration not stated),-2.94
23,COC(=O)c1c(C(=O)OC)c(-c2ccc(OC)cc2)n2c1CS(=O)(=O)C2,-2.28
24,CCOc1ccccc1N(CC(=O)N1CCOCC1)S(=O)(=O)c1ccccc1,11.6
25,CCOc1ncccc1C(=O)Nc1cccc(Cl)c1Cl,-6.65

row,SMILES,inhibition [%]
1,COC(=O)c1ccc(C)c(NC(=O)CCc2cc(OC)c(OC)c(OC)c2)c1,8.83
2,COc1cc(/C=N/NC(=O)c2ccncc2)cc(OC)c1OC,6.9
3,COc1cccc(C(O)c2cnc(C(C)C)n2C)c1 (configuration not stated),5.41
4,CCCC(=O)Nc1c2c(nn1-c1ccc(F)cc1)CS(=O)(=O)C2,-3.29
5,CCCCNC(=O)c1cn(CC)c2cc(N3CCN(C(=O)c4ccco4)CC3)c(F)cc2c1=O,-5.26
6,CCn1cc(C(=O)NN)c(=O)c2cc(F)c(N3CCOCC3)cc21,-10.2
7,CCn1cc(C(=O)N[C@H](C)c2ccccc2)c(=O)c2cc(F)c(N3CCN(C)CC3)cc21,2.31
8,CCn1cc(C(=O)NN)c(=O)c2cc(F)c(N3CCN(C)CC3)cc21,3.76
9,CCn1cc(C(=O)NCCCO)c(=O)c2cc(F)c(N3CCN(C)CC3)cc21,6.73
10,CCn1cc(C(=O)NCC2CCCO2)c(=O)c2cc(F)c(N3CCN(C)CC3)cc21 (configuration not stated),1.91
11,CCCCCCNC(=O)c1cn(CC)c2cc(N3CCN(C)CC3)c(F)cc2c1=O,-4.8
12,Cc1cccn2c(=O)c(C(=O)NCCCN3CC(C)CC(C)C3)c(O)nc12 (configuration not stated),0.48
13,COc1cccc2cc(C(=O)OCC(=O)NCc3ccc4c(c3)OCO4)c(=O)oc12,7.88
14,CS(=O)(=O)N1CCN(c2ccccc2NC(=S)NC(=O)c2cccs2)CC1,-10.5
15,N#CCSc1nccc(/C=C/c2ccccc2)n1,6.91
16,O=C(O)C[C@H]1c2cc(F)ccc2S(=O)(=O)N1C1CCCC1,-2.28
17,CC(=O)Nc1ccccc1N(C)S(=O)(=O)c1ccc(C)cc1,-1.46
18,Cn1c(=O)n(C)c2cc([N+](=O)[O-])c(N3CCN(C(=O)c4ccc(Cl)cc4)CC3)cc21,-4.31
19,CCCc1cc(=O)n2[nH]c(C)nc2n1,18.9
20,Cc1ccc(C(=O)CC(=O)c2cc(Cl)ccc2O)cc1,-2.62
21,Cc1cc(C)c(C(=O)CC(=O)c2ccccc2Cl)c(O)c1,11.6
22,Cc1ccc(O)c(C(=O)CC(=O)c2cccc(F)c2)c1,8.82
23,Cc1cccc(C(=O)CC(=O)c2cc(Cl)ccc2O)c1,1.32
24,O=C(CC(=O)c1ccccc1O)c1ccc(F)cc1,3.76
25,Cc1ccc(C(=O)CC(=O)c2cccc(F)c2)c(O)c1,5.16

row,SMILES,inhibition [%]
1,CC(CC(=O)NCc1ccco1)S(=O)(=O)c1ccc2c(c1)CCN2C(=O)C1CC1 (configuration not stated),-3.2
2,O=c1c(C/C=C/c2ccccc2)c(O)ccn1CCc1c[nH]c2ccccc12,4.16
3,CCOCCOC(NC(=O)c1ccccc1)(C(F)(F)F)C(F)(F)F,-1.49
4,CCOC(=O)CSc1nc(Nc2ccc3c(c2)OCO3)c2ccccc2n1,-1.83
5,O=C(COc1ccc(Br)cc1CNCCCN1CCOCC1)Nc1ccccc1,-6.17
6,COc1cccc(-c2nc(N)nc(SC)c2C#N)c1,5.06
7,CC(C)n1c(CN2CCN(C)CC2)nc2c1c(=O)n(C)c(=O)n2C,2.65
8,O=c1[nH]c(C2CCN(S(=O)(=O)c3ccccc3)CC2)nc2c1nnn2Cc1ccc2c(c1)OCCO2,-22.2
9,OCC1(Cc2ccc(F)cc2)CCCN(CCc2ccccc2)C1 (configuration not stated),0.44
10,CCOc1ccccc1NC(=O)c1ccc2c(c1)C(=O)N(CC1CCCO1)C2=O (configuration not stated),-5.65
11,O=C(Nc1ccc(C2=NCCN2)cc1)c1ccc(Cl)c(C(=O)Nc2ccc(C3=NCCN3)cc2)c1,1.21
12,Cc1cccc(NC(=O)Nc2ccncc2)c1,16.9
13,C/C(CC(=O)Nc1cc(C)ccn1)=N\NC(=O)c1ccncc1,3.7
14,CCOC(=O)Cn1c(=N)n(CCOc2cccc(C)c2)c2ccccc21,-0.323
15,CCOC(=O)Cn1c(=N)n(CCOc2ccc(OC)cc2)c2ccccc21,10.3
16,O=C(NCc1ccccn1)C1CN(S(=O)(=O)c2ccccc2)CCN1S(=O)(=O)c1ccccc1 (configuration not stated),1.61
17,Cc1sc2ncnc(SCC(=O)N3CCCC(C(F)(F)F)C3)c2c1C (configuration not stated),8.83
18,Cc1cc(OCC(=O)N2CCC[C@@H]2C(=O)O)c2c(C)c(C)c(=O)oc2c1,5.08
19,O=C(Nc1ncc([N+](=O)[O-])s1)C1CC(=O)N(c2ccc(F)cc2)C1 (configuration not stated),13
20,O=C1CCCN1c1ncc(S(=O)(=O)c2ccc([N+](=O)[O-])cc2)s1,0.41
21,O=C(CCc1nnc2ccc(N3CCCCC3)nn12)NCc1ccco1,-3.14
22,Cc1cc(C)c2nc(N(CCCN(C)C)C(=O)c3ccc(S(=O)(=O)N4CC(C)OC(C)C4)cc3)sc2c1 (configuration not stated),7.15
23,O=C1NC(c2ccco2)Nc2ccccc21 (configuration not stated),-3.49
24,O=C1CC(c2ccco2)Sc2ccccc2N1 (configuration not stated),-2.22
25,O=C1CC(c2ccccc2)CC(=O)C1=CN1CCCC1 (configuration not stated),-0.41

row,SMILES,inhibition [%]
1,CC(=O)NNC(=S)NC(=O)c1ccc(C)cc1,9.68
2,O=C(CCc1ccccc1)NNC(=S)NC(=O)c1ccc(Cl)cc1,10.2
3,Cc1ccc(C(=O)NC(=S)NNC(=O)c2ccccc2)cc1,19.1
4,COCCCNC(=S)NNC(=O)c1cccnc1,1.9
5,CC(=O)NNC(=S)NC(=O)c1cccc([N+](=O)[O-])c1,5.04
6,Cc1ccc(C(=O)NNC(=S)NC(=O)c2ccc(Cl)cc2)cc1,6.07
7,COCCCNC(=S)NNC(=O)c1csc(C)n1,3.64
8,CC(=O)NC(=S)NNC(=O)CCc1ccccc1,-2.11
9,CC(C)CN(Cc1cc(=O)oc2cc3c(cc12)CCCC3)CC(C)C,3.63
10,CCOc1ncccc1C(=O)OCCN1C(=O)c2ccccc2C1=O,7.33
11,O=C(NNS(=O)(=O)c1ccccc1)c1cccc([N+](=O)[O-])c1,-3.37
12,Cc1ccc(S(=O)(=O)NCc2cccnc2)c(C)c1,0.7
13,COc1ccc(-c2nc3n(c(=O)c2C#N)CCS3)cc1,2
14,CCCNS(=O)(=O)c1cc2c3c(c1)C(C)C(=O)N3CCC2 (configuration not stated),8.86
15,CC(=O)c1ccc(NC(=S)N2CCN(CCO)CC2)cc1,5.45
16,Cc1cc(C)c(C(N)=O)c(NCCc2ccccc2)n1,-2.71
17,c1ccc(-c2nnc(CSc3nc4ccccc4[nH]3)o2)cc1,-20.5
18,CC1CCCCN1C(=O)c1ccc(NC(=O)c2ccccc2Cl)cc1 (configuration not stated),3.28
19,O=C(NC(=S)NNC(=O)c1ccccc1O)c1ccccc1,4.34
20,O=C(CCc1ccccc1)NNC(=O)c1ccccc1Cl,3.05
21,O=C(NNC(=S)Nc1ccccc1)c1ccc(O)cc1,9.42
22,O=C(CCc1ccccc1)NNC(=O)CCc1ccccc1,-2.48
